Reference: PubChem BioAssay AID1671193 (National Center for Advancing Translational Sciences (NCATS), 2021)
In all, about 150,000 compounds went through this assay and about 180 (0.12%) were called active. Not shown: some 6% with an inconclusive outcome. This excerpt belongs to a sample that is enriched for actives. Unmarked numbers belong to inactive results. Calls follow the shape of the dose curve; as a rule, active = well fitted cell-killing curve with a large enough effect; inconclusive = small, poorly fitted or top-dose-only effect, or effect the other way; inactive = flat fitted curve, though single readings scatter.

Assay: GF-AFC viability counterscreen for inhibitors of alpha-synuclein gene (SNCA) expression; also: nearly all actives have a fitted effect of over 30% in size
Conditions: HEK-293-SNCA-luc viability, GF-AFC fluorescence, 24 h; series mostly up to 57.1 µM; activity change, negative = cytotoxicity: at the top concentration
From the text: Assay Submitter (PI): Daniel R. Scoles Ph.D.
Department of Neurology, University of Utah, Salt Lake City, Utah
Accumulation of alpha-synuclein is a main underlying pathological feature of Parkinson's disease (PD) and alpha-synucleinopathies, for which lowering expression of the alpha-synuclein gene (SNCA) is a potential therapeutic avenue. Using a cell-based luciferase reporter of SNCA expression we performed a quantitative high throughput screen (qHTS) of 155,885 compounds in dose response. The screening assay was generated using genome editing to insert the luciferase gene downstream and in frame of the SNCA gene in HEK-293 cells (1). A viability counterscreen using GF-AFC was used to eliminate cytotoxic and false positive compounds. After in silico analysis (clustering, removal of frequent hitter nuisance chemotypes), inhibitor compounds from the primary screen were selected for follow up and re-tested at 11-doses in the SNCA-luc cells (luciferase and GF-AFC confirmation), and in CMV-luc expressing cell line to flag general transcriptional repressors.
Described herein are the results of the GF-AFC viability counterscreen for SNCA inhibitors; inactivity (no decrease in fluorescence signal, not cytotoxic) is the desired output for this assay.
1. Dansithong, W., Paul, S., Scoles, D. R., Pulst, S. M., and Huynh, D. P. (2015) Generation of SNCA Cell Models Using Zinc Finger Nuclease (ZFN) Technology for Efficient High-Throughput Drug Screening. PLoS ONE 10, e0136930.
SEQUENCE No. (e.g., 1, 2, 3, etc.); […] (e.g., Cells, Incubation, Reagent, etc.); VALUE; DESCRIPTION
1; Cells; 4 uL; Dispense 1500 HEK-293-SNCA-luc cells/well into Greiner 1536-well white / solid bottom tissue culture treated plate. The plate was covered with metal lids with gas-exchange holes.
2; Incubate; 24 hours; Incubate at 37C, 5% CO2, 95% RH.
3; Compounds; 23 nL; Compounds and controls were transferred via a Kalypsys Pin Tool (Wako USA) equipped with a 1536-slotted pin array. The plate was covered with metal lids with gas-exchange holes.
4; Incubate; 24 hours; Incubate at 37C, 5% CO2, 95% RH.
5; Dispense; 1 uL; Dispense Gly-Phe-7-amino-4-trifluoromethylcoumarin (GF-AFC, prepared at 125 uM in PBS) was added. The plate was covered with metal lids with gas-exchange holes.
6; Incubate; 30 min; Incubate at 37C, 5% CO2.
7; Detector; Fluorescence; Measure fluorescence with ViewLux microplate reader (PerkinElmer) equipped with 405/10 excitation and 540/25 emission filters.
8; Dispense; 3 uL; Dispense ONE-Glo ([…]) lucifase detection reagent was added to each well. Plates were covered with metal lids with gas-exchange holes.
9; Incubate; 15 min; Incubate at room temperature.
10; Detector; Luminescence; Measure luminescence with ViewLux microplate reader (PerkinElmer) equipped with clear filters.
NOTES (numbers refer to sequence above)
1; HEK-293-SNCA-luc were cultured and suspended in phenol-red free DMEM (4.5 g/L glucose, 25 mM HEPES, cat #21063 (Thermo)).
3; Compounds were added to the assay plate in an 11-point intra plate dose response, 1:3 titration in DMSO with a final concentration range of […]. Vehicle-only plates, with DMSO being pin-transferred to every well, were inserted at the beginning of screening runs to confirm expected assay performance. Activity was normalized to wells containing medium only (-100% activity, full inhibition) and SNCA-luc cells treated with DMSO vehicle control (0% activity), contained on the same plate as test samples.
10; Signals were analyzed, and dose-response curves were fit using the Hill equation. Compounds in curve classes -1.1, -1.2, -2.1, -2.2 in the SNCA-luc assay were considered active. Compounds were eliminated from further consideration if also active (curve class -1.1, -1.2, -1.3, -1.4, -2.1, -2.2, -2.3, -2.4) in the GF-AFC cytotoxicity assay.
Potency is read from the fitted curve at half-maximal effect.

Row | SMILES | activity change, negative = cytotoxicity | Potency
1 | CCCN(Cc1nccn1C)C(=O)c1ccccc1C1CCNC1 (stereo not drawn) | 0.415% | 
2 | COC(=O)[C@@H]1Cc2c([nH]c3ccccc23)[C@H]2C[C@@H](NCCN3CCOCC3)C[C@@H](c3ccccc3)N21 | -7.47% | 
3 | Cc1ccc(NC(=O)Cn2ccn3nc4c(c3c2=O)CCCCC4)cc1 | -18.2% | 
4 | CN(Cc1cccnc1)C1CN(C(=O)Nc2ccccc2F)C1 | -21% | 
5 | Cc1ccc(NC(=O)CN2CC3CC(C2)[C@H]2CCCC(=O)N2C3)cc1 (stereo partly drawn) | -2.58% | 
6 | CCN1CCN(C(=O)c2cn3cc(-c4ccc(C(F)(F)F)cc4)sc3n2)CC1 | 4.72% | 
7 | COCCN1C(=O)c2cccn2CC1CNC(=O)CCc1nc(-c2ccccc2)no1 (stereo not drawn) | 7.27% | 
8 | CCOC(=O)C1CCCN(C(=O)C2CCc3nnc(CN[S+](C)(=O)[O-])n32)C1 (stereo not drawn) | 0.593% | 
9 | COCCOC1CN(C2CCN(S(=O)(=O)c3cccs3)CC2)C12CCCCC2 (stereo not drawn) | 3.82% | 
10 | COc1cccc(-c2cccc(CN3CCCC3C(=O)NCC(C)C)c2)c1 (stereo not drawn) | -9.2% | 
11 | Cc1ccc(NC(=O)c2nc(S(=O)(=O)Cc3cccc(C)c3)ncc2Cl)cc1 |  | 28.2 µM (active)
12 | COC(=O)[C@@H]1Cc2c([nH]c3ccccc23)[C@H]2C[C@@H](NCCN3CCOCC3)C[C@@H](c3ccccc3F)N21 |  | 28.2 µM (active)
13 | CC(C)NC(=O)N1CC(Oc2ccc(-c3noc(-c4cccnc4)n3)cc2)C1 | -29.9% | 
14 | O=C(NCc1ccc(F)cc1)N1CCC2(CC1)CC(OCC1CC1)CCO2 (stereo not drawn) | 4.57% [at 12.5 µM] | 
15 | O=C(c1ccoc1)N1CCC(N2C(=O)[C@H]3CN(Cc4ccccc4)C[C@H]3C2=O)CC1 | 14.6% | 
16 | FC(F)(F)c1cccc(C2=NOC3(CCCN(Cc4ccccn4)C3)C2)c1 (stereo not drawn) | -9.31% | 
17 | COc1ccc(-c2nc(C(C)C)nc3c2CCN([S+](=O)([O-])c2cccc(C(F)(F)F)c2)CC3)cc1 | -10.8% | 
18 | COc1cccc(CNC(=O)c2cn3cc(-c4ccc(C)cc4)sc3n2)c1 | 5.4% | 
19 | O=C([C@H]1CCCN1C(=O)c1ccc(Cl)nc1)N1CCCC(c2nc3ccncc3[nH]2)C1 (stereo partly drawn) | -7.77% | 
20 | COc1ccc(C(=O)N2C(C(=O)NCC(C)C)COC23CCN(C(=O)C2CCC2)CC3)cc1 (stereo not drawn) | 4.16% | 
21 | O=C(NCc1ccnc2[nH]ccc12)c1ccccn1 | 2.85% [at 87.6 µM] | 

Row | SMILES | activity change, negative = cytotoxicity | Potency
22 | Cc1c(C(F)(F)F)nc(-c2ccc(CN3CCNCC3)cc2)[nH]c1=O | -0.179% | 
23 | COC(=O)CNC(=O)C1CCCN1Cc1ccc(-c2cc(C)cc(C)c2)cc1 (stereo not drawn) | 5.59% | 
24 | COC[C@@H]1[C@H](NC(=O)C2(Cn3ccnc3)CC2)[C@@H]2CCO[C@H]12 | 0.192% | 
25 | O=C1CCC2(CCN(Cc3ccc4[nH]ccc4c3)CC2)CN1CCc1ccccc1 | -9.99% | 
26 | CCCCS(=O)(=O)N1CCCC(Cn2c(C3CC3)nc3cccnc32)C1 (stereo not drawn) | -2.74% | 
27 | COc1ccc(CNC[C@H]2O[C@H](Cc3cc(-c4ccc(OC)cc4)on3)CC[C@@H]2O)cc1 | 3.22% | 
28 | O=C1CC(c2ccccc2)N(Cc2cn[nH]c2-c2ccc(F)cc2)CCCCCN1 (stereo not drawn) | -15.3% | 
29 | CC(C)c1ccc(S(=O)(=O)N2CCc3nn(C)c(=O)n3CC2)cc1 | 4.59% | 
30 | Cc1ccc(C(=O)N2C[C@@H](CO)[C@H](c3ccncc3)C2)c(C)c1 | -0.327% | 
31 | O=C(c1ccc(F)cc1)N1CCC(C(=O)N2CCC(c3ccccc3)CC2)CC1 | 0.64% | 
32 | O=C(Nc1ccc(Cl)cc1)NC1CCN(C(=O)c2ccc(-c3cncnc3)cc2)CC1 | 0.645% [at 12.5 µM] | 
33 | CCC1Oc2ccc(NC(=O)c3c(F)cccc3F)cc2CN(CCc2ccc(F)cc2)C1=O (stereo not drawn) | 6.09% | 
34 | Cc1ccc(CN2CCCN(Cc3ccncc3)C(c3ccccc3)CC(=O)NCC2)s1 (stereo not drawn) | 1.35% | 
35 | CCOC(=O)c1cccc(NC(=O)c2ccc3c(c2)N(C)C2CCCCN2C3=O)c1 (stereo not drawn) | 4.91% [at 12.5 µM] | 
36 | O=C(C1CC=CC1)N1CCC2(CC1)NCCc1c2[nH]c2ccccc12 | -15.1% [at 12.5 µM] | 
37 | Cc1ccc(C(=O)N2CCCC(c3nc(C4CCOCC4)no3)C2)cn1 (stereo not drawn) | 5.29% | 
38 | O=C(c1cccc(C(F)(F)F)c1)N1C[C@@H](CO)[C@H](c2ccccn2)C1 | 0.505% | 
39 | COc1ccc(-c2cc3c(nc2-c2ccccc2)nc(C(=O)NCCN(C)C)n3C)cc1OC | -13.2% | 
40 | Cc1ccnc(NC(=O)C2CC(=O)N(c3n[nH]c4cc(Br)ccc34)C2)c1 (stereo not drawn) | 1.61% | 
41 | COCC(=O)N[C@H]1C[C@H]2C(=O)Nc3ccc(/C=C/c4ccc(OC)cc4)cc3C(=O)N2C1 | -2.8% | 
42 | Cc1ccc(OCc2nc(C3CCN(C(=O)Cc4cccc(F)c4)CC3)no2)cc1 | -5.46% | 

Row | SMILES | activity change, negative = cytotoxicity | Potency
43 | O=C(COc1ccc(F)cc1)NC1CCN(c2cc(-c3ccccc3)[nH]n2)CC1 | 1.28% | 
44 | CCCNC(=O)N1CCC2(CC1)CC(C(=O)N1CCOCC1)N(C)C2 (stereo not drawn) | -3.1% | 
45 | O=C1NCCCCCN(S(=O)(=O)c2ccc3c(c2)CCC3)[C@H]2CCCC[C@@H]12 | -24% | 
46 | CCOc1ccc(N(Cc2ccccc2)C(=O)c2nc(S(C)(=O)=O)ncc2Cl)cc1 |  | 5.62 µM (active)
47 | O=C(NCc1cccnc1)c1cn2cc(-c3cccc(C(F)(F)F)c3)sc2n1 | -7.27% | 
48 | CCOc1ccc(NC(=O)CN(Cc2ccccc2)S(=O)(=O)c2ccc(Cl)cc2)cc1 | 4.16% | 
49 | CN(Cc1ccsc1)C(=O)C1CCCN(C2CCN(C(=O)C3CC3)CC2)C1 (stereo not drawn) | 3.93% | 
50 | COCC1CN(C2CCC2)CC12CCN(C(=O)c1ccc(C)s1)CC2 (stereo not drawn) | 11.7% | 
51 | CC1(c2ccccc2)N(Cc2ccc(O)cc2)C(=O)OC12CCN(Cc1ccc(C#N)cc1)CC2 (stereo not drawn) | -18.3% | 
52 | CSCC(=O)N1CCC2(CC1)CC(c1ccccc1)CN(C)C2 (stereo not drawn) | 0.187% | 
53 | CCOc1ccc(C(=O)N2C[C@@H](CO)[C@H](c3ccncc3)C2)cc1 | 7.42% | 
54 | COc1cccc(CNC(=O)c2cc(-c3ccccc3)nc3c2cnn3C)c1 | 5.25% | 
55 | Cc1noc(C)c1CNC(=O)[C@H]1CN(Cc2ccccc2)C[C@H]1C(=O)O | -8.06% | 
56 | CCOc1ccc(N(Cc2ccccc2)C(=O)c2nc(SCC)ncc2Cl)cc1 | -2.22% | 
57 | Oc1ccccc1CN1CCC(O)(c2csc(CN3CCN(c4ccccn4)CC3)n2)CC1 | -1.19% | 
58 | COC(=O)[C@@H]1Cc2c([nH]c3ccccc23)[C@H]2C[C@H](NCCNC(C)=O)C[C@@H](c3ccc(C)cc3)N21 | -6.82% | 
59 | O=C(NC[C@H]1OC[C@@H](NCc2ccccn2)[C@@H]1O)C1CCCC1 | -11.2% [at 87.6 µM] | 
60 | Cc1cccc(N2Cc3c(NCCCN4CCCCC4)ncnc3N(C)CC2=O)c1 | 6.15% | 
61 | O=C(Nc1cccc(Cl)c1)C1CCCN(c2ccnc3ccnn23)C1 (stereo not drawn) | -11% | 
62 | c1cn(-c2ccc(N3CCCCCC3)nc2)c(-c2cc3n(n2)CCCNC3)n1 | 7.54% | 
63 | O=C(Nc1ccccc1)N1CCC(C(=O)N2CCCC(c3nc4ccncc4[nH]3)C2)CC1 (stereo not drawn) | -0.207% | 
